Source: paper PMC4552634, “A New Set of Chemical Starting Points with Plasmodium falciparum Transmission-Blocking Potential for Antimalarial Drug Discovery” (PLoS ONE, 2015)
Screen size: about 13,000 compounds; about 3,200 (25%) showed an effect of 50% or more. The list shows a part of the results.

What follows are molecules tested on P. falciparum stage V gametocytes. Conditions: 48 h, 5 µM; inhibitor.
Parameters: BacTiter-Glo ATP luminescence viability of purified stage V gametocytes in 384-well plates, per cent inhibition versus DMSO

Compound | % Inhibition
CC1(C)N=C(N)N=C(N)N1OCCCOc1cc(Cl)c(Cl)cc1Cl [TCMDC-137301] | -2.55%
COc1ccc2nc(-c3ccccc3)cc(NN=Cc3ccc([N+](=O)[O-])cc3)c2c1 [TCMDC-142045] | 15.04%
CC(CCc1ccccc1)NCC(O)c1cccc(C(F)(F)F)c1 (stereo not drawn) [TCMDC-131247] | 18.39%
Cc1cc(N[C@@H](Cc2ccccc2)C(=O)NC2CCCC2)nc(NCc2ccccc2C)n1 [TCMDC-134902] | -12.74%
Cc1cnc(C(=O)Nc2cccc(-c3cccc(-c4nc5ccc(F)cc5[nH]4)c3)c2)cn1 [TCMDC-137027] | 68.21%
COC(=O)c1cc(NC(=O)Nc2ccc(Cn3ncc(N4CCCNCC4)c(Cl)c3=O)cc2)cc(C(=O)OC)c1 [TCMDC-133324] | 3.06%
CC1(C)CCCN(Cc2c(O)ccc3c(=O)c(-c4nc5ccccc5s4)c(N)oc23)C1 [TCMDC-124009] | -3.964%
Cc1ccccc1C1CCN(C2CCC(NC(=O)/C=C/c3cccc(F)c3F)CC2)CC1 (stereo not drawn) [TCMDC-133525] | -91.19%
Cc1nn(-c2cccc(Cl)c2)c2c1C(C(=O)c1ccc3c(c1)OCO3)CC(=O)N2 (stereo not drawn) [TCMDC-124734] | 53.61%
CC1CN(c2cc(=O)n(Cc3cccc(NC(=O)Nc4ccc(-c5ccccc5)cc4)c3)cn2)CC(C)N1 (stereo not drawn) [TCMDC-133365] | -7.987%
CC(=O)Nc1cccc(C(=O)Nc2cccc(-c3cccc(-c4nc5ccc(F)cc5[nH]4)c3)c2)c1 [TCMDC-132137] | 91.99%
COc1cc(CNC[C@@H](O)[C@H](Cc2ccccc2)NC(=O)c2cc(C3CCCC3)cc(N3CCCC3=O)c2)cc(OC)c1 [TCMDC-134558] | -9.273%
O=C(Nc1ccc(N2CCCCC2)c(Cl)c1)c1ccco1 [TCMDC-124392] | 30.55%
COc1cc(C2C(Oc3ccccc3)C(=O)N2Cc2ccc(F)cc2)cc(OC)c1OC (stereo not drawn) [TCMDC-125396] | 72.32%
Cc1cc(N[C@@H](Cc2ccccc2)C(=O)NCCOc2ccccc2)nc(NCCOc2ccccc2)n1 [TCMDC-134759] | 76.97%
CCCNCc1ccc(-c2ccc(CN(Cc3ccc4c(c3)OCO4)C(=O)Cc3cccnc3)cc2)nc1 [TCMDC-141529] | 106.5%
COC1CCC(C(=O)Nc2ccc(-c3cccc(-c4nc5ccc(C(F)(F)F)cc5[nH]4)c3)cc2)CC1 (centres unmarked) [TCMDC-136858] | -5.175%
CCCn1cnc2cc(C(=O)Nc3ccc(-c4cccc(CN(C)C)c4)cc3)ccc2c1=O [TCMDC-132363] | 8.061%
CCCC(C)Nc1nc(C)cc(N[C@@H](CC(C)C)C(=O)NC2CCCC2)n1 (some centres unmarked) [TCMDC-134895] | -73.82%
COc1cccc2cc(C(=O)N[C@@H](CC(C)C)C(=O)NC(/C=N/NC(=O)c3ccccc3)CCc3ccccc3)oc12 (stereo partly drawn) [TCMDC-135434] | -2.183%
COc1cc2c(Nc3cccc(NC(=O)c4ccccc4)c3)ncnc2cc1OCCCN1CCOCC1 [TCMDC-135174] | 18.79%
CCOC(=O)c1c(C)n(-c2ccccc2)c2ccc(O)cc12 [TCMDC-125483] | -27.27%

Compound | % Inhibition
COc1ccc(NC(=O)Nc2ccc(C)c(-c3ccc(C(=O)Nc4ccncc4)cc3)c2)cc1 [TCMDC-133705] | 11.61%
O=C(Cc1c(-c2ccccc2)[nH]c2ccccc12)NC1CCC(CN2CCC(c3c[nH]c4ccccc34)CC2)CC1 (centres unmarked) [TCMDC-139909] | 71.88%
CON=C1CCC(Cn2ccnc2)(c2ccc(Cl)cc2Cl)CC1 (centres unmarked) [TCMDC-132070] | -6.365%
CCOc1cc(CC)ccc1C1CCN(CCCCNC(=O)c2ccc(NC(=O)c3ccc(Cl)cc3)cc2)CC1 [TCMDC-138317] | 61.4%
Cc1cc(OCC2CCN(c3ncc(C(=O)NC4CC4)cc3Cl)CC2)ccc1F [TCMDC-134032] | 14.47%
CCNCCCC(C)Nc1ccnc2cc(Cl)ccc12 (centres unmarked) [TCMDC-125876] | 27.58%
COC(=O)c1ccc(CC(C)NCC(O)c2cccc(OCc3ccccc3)c2)cc1 (stereo not drawn) [TCMDC-131486] | 29.25%
CN(C)C(=O)c1cc(CNCc2ccccc2)ccc1-c1cccc(CNCc2ccc(-c3ccccc3)cc2)c1 [TCMDC-139617] | 33.8%
O=[N+]([O-])c1ccc(Oc2c(Cl)cc(S(=O)(=O)N3CCC(CN4CCC(c5c[nH]c6ccccc56)CC4)CC3)cc2Cl)c(Cl)c1 [TCMDC-140169] | -22.29%
COc1ccc(-c2ccc(NC(=O)c3ccc(C#N)cc3)cc2)cc1CNC(C)C [TCMDC-132518] | 25.16%
CN1CCC(Oc2cc(NC(=O)Nc3ccc(-c4ccncc4)c(C(F)(F)F)c3)ccc2Cl)CC1 [TCMDC-139223] | -12.77%
Cc1ccccc1OCCCc1c(C)nc(N)nc1N [TCMDC-138070] | -46.3%
CCN(CC)CCN(Cc1ccc(-c2ccc(C(F)(F)F)cc2)cc1)C(=O)Cn1c(CCc2cccc(F)c2F)nc(=O)c2ccc(F)cc21 [TCMDC-141095] | 68.69%
C[C@@H]1CN(C(c2cccc(O)c2)c2cccc(C(=O)N(C)c3cccc(F)c3)c2)[C@@H](C)CN1C(c1cccc(O)c1)c1cccc(C(=O)N(C)c2cccc(F)c2)c1 (some centres unmarked) [TCMDC-137248] | -16.24%
CCC(N)(C#Cc1ccc(-c2c(C)[nH]c(C)c(Br)c2=O)cc1)CC [TCMDC-134693] | 83.96%
COc1c(CN2CCOCC2)cccc1-c1cc2c(-c3ccc(C(=O)O)c(C(C)C)c3)ccnc2[nH]1 [TCMDC-135049] | -0.2517%
C=C1N(C)c2cc([N+](=O)[O-])c(N)cc2C1(C)C [TCMDC-125319] | -63.8%
CN(CCCCCN1CCC(NC(=O)Nc2ccc(Oc3ccccc3)cc2)C1)C(=O)/C=C/c1ccc(Cl)c(Cl)c1 (centres unmarked) [TCMDC-139532] | -7.519%
COc1ccc(Nc2nccc(N3CCC(NC(=O)Nc4cccc(OC)c4)C3)n2)cc1 (centres unmarked) [TCMDC-133616] | -47.96%
CC[C@H]1C[N+]2([O-])CC[C@@H]1C[C@H]2[C@H](O)c1cc(-c2ccccc2)nc2ccc(OC)cc12 [TCMDC-141330] | 6.04%
OCC1CCN(Cc2ccc(-c3ccc(-c4nc5ccc(F)cc5[nH]4)s3)cc2)CC1 [TCMDC-133127] | -4.488%
Nc1nc2cccc3ccc4cccc1c4c32 [TCMDC-142055] | 15.08%

Compound | % Inhibition
CO/C(=C\C=C\c1cc2cc(Cl)c(Cl)cc2[nH]1)C(=O)NCCCN1CCN(c2cccc(OC)c2)CC1 [TCMDC-139161] | -21.84%
CC(=O)c1ccc(N2CCN(CCC3(c4ccc(Cl)c(Cl)c4)COCN(C(=O)c4ccccc4)C3)CC2)cc1 (stereo not drawn) [TCMDC-141761] | 30.09%
COc1ccc(CN(C)CCCc2ccc(NC(=O)c3cc4ccccc4[nH]3)cc2)cc1OC [TCMDC-131855] | -11.14%
Cc1cc(OCCCN2CCCCC2)ccc1NC(=O)COc1ccc(Cl)cc1C(=O)c1cc(C#N)cc(C(F)(F)F)c1 [TCMDC-134827] | 50%
CC(C)C(NC(=O)c1c(F)cccc1F)C(=O)Nc1ccc(Cc2nc3ccccc3s2)cc1 (stereo not drawn) [TCMDC-125462] | -3.098%
Cc1cnc(NCC2CCCCC2)nc1N[C@@H](CC(C)C)C(=O)Nc1ccccc1 [TCMDC-134751] | -31.13%
CN(C)CCCOc1ccccc1CN1CC[C@H](NC(=O)c2ccc(Cl)c(Cl)c2)C1 [TCMDC-140310] | -1.9%
O=C(Nc1cccc(-c2ccc(NCCCN3CCCC3)nc2)c1)c1ccccc1 [TCMDC-134145] | 39.43%
Cc1ccc(NC(=O)c2ccc3ncccc3c2)cc1OC1CCN(Cc2ccsc2)C1 (stereo not drawn) [TCMDC-133949] | -9.977%
COc1ccc(Br)cc1/C=C/C(=O)Nc1ccc(C2CCN(C)CC2)cc1 [TCMDC-133711] | 12.54%
c1ccc2[nH]c(-c3ccc(-c4ccc(CN5CCN(CCN6CCOCC6)CC5)cc4)s3)nc2c1 [TCMDC-133938] | 11.37%
CCCN(CC1CC1)c1ncc(-c2ccccc2CNCc2ccccc2O)cn1 [TCMDC-132574] | -10.65%
O=C(Cc1c[nH]cn1)Nc1cccc(-c2ccc(-c3nc4cc(C(F)(F)F)ccc4[nH]3)s2)c1 [TCMDC-136945] | 84.53%
CCc1cc(OC)c(C(=O)NC2CCN(C[C@H](O)c3ccnc4ccc(OC)cc34)CC2)cc1Br [TCMDC-141169] | -16.9%
Nc1nc(N)c2c(Cl)c(N3CCOCC3)ccc2n1 [TCMDC-137868] | -6.497%
COc1cccc(C2(C)CCN(CCCCNC(=O)c3ccc(NC(=O)c4ccc(Cl)cc4)cc3)CC2)c1 [TCMDC-138368] | -18.96%
O=C1c2ccccc2-n2c1nc1ccccc1c2=O [TCMDC-125859] | -11.25%
Cc1cccc2nc(-c3ccc(-c4ccc(NC(=O)Nc5ccsc5)cc4)s3)[nH]c12 [TCMDC-133209] | -24.83%
Cc1cc(N(C)C)nc(Nc2ccc(NC(=O)c3ccccc3Cl)cc2)n1 [TCMDC-124722] | -1.9%
CC1(C)CCC(C)(C)c2c1ccc(C1CCN(CCCCNC(=O)c3ccc(-c4ccc(C#N)cc4)cc3)CC1)c2OCC(N)=O [TCMDC-135627] | 76.03%
Cc1ccc2cc(NCCCCCCCCON3C(N)=NC(N)=NC34CCCCC4)ccc2n1 [TCMDC-140362] | 9.593%
